Bioassay records (PubChem)
Compounds with a hit are over-represented: about 4.1% of the library has one in this group of screens.
MPTP inh – blocks calcium-induced mitochondrial swelling | isolated mouse mitochondria, Ca2+ swelling absorbance, 30 min | inhibition, % at 10 µM | hit rate 1.4% among 360,000 | AID 602449;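 active means inhibition of 50% or more, scaled per plate between neutral and stimulator controls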;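 further: 0% = DMSO wells given calcium and 100% = 1 mM EGTA wells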
beta cell repl – induces beta-cell replication in MIN6 cells; MIN6 cells proliferation, ATPlite luminescence, 48 h; cells starved in 0.2% serum; 100% = growth in 10% serum; proliferation, % at 10 µM; hit rate 0.29% among 330,000;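 active means compounds whose signal lies at least 3.5 SD above the mean of all wells on their plate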;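 further: 0% = DMSO-treated cells in low-serum medium and 100% = 10% serum control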
FAS-TE inh – FAS thioesterase (human) inhibition | recombinant FAS-TE, OMFH fluorogenic substrate, fluorescence endpoint | inhibition, % at 15 µM | P49327 | hit rate 0.67% among 360,000;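 active means compounds whose normalised, plate-corrected inhibition of enzyme fluorescence in the single-dose primary screen is 50% or more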;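 further: 0% = DMSO with enzyme and 100% = substrate without enzyme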
NR3A LBD binder – modulators (binders) of human NR3A ligand-binding domain; NR3A LBD differential scanning fluorimetry, Tm shift; 0% = protein alone, 100% = glycine-bound protein; Tm shift relative to glycine control, % at 25 µM; hit rate 2.5% among 340,000; AID 1259313;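 active means melting temperature shift of at least 10% of the positive control shift, at one fixed dose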
pCIP destab – lowers stability of the mouse p/CIP coactivator protein; F442A p/CIP-EGFP cells, EGFP fluorescence, 16 h; decrease of EGFP signal, % at 10 µM; Q05BA5; hit rate 0.01% among 290,000; AID 1984;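 active means EGFP signal decrease of at least 30% at 10 µM or well 3 SD below plate mean, unless failing retest; inactive means the rest, including hits failing retest or dose response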
FAS-TE inh conf – confirmation of human fatty acid synthase thioesterase inhibitors | shares compounds with FAS-TE inh | hit rate 45% among 2,300 | inhibition, % at 15 µM | recombinant FAS-TE, OMFH fluorogenic substrate, fluorescence;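 active means compounds inhibiting the enzyme by at least 50% at 15 µM in any one of the replicates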;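 further: 0% = enzyme with DMSO only and 100% = wells lacking enzyme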
Active calls of the source: *; / = not tested or not shown.

SMILES | MPTP inh | beta cell repl | FAS-TE inh | NR3A LBD binder | pCIP destab | FAS-TE inh conf
COC(=O)CN1C(=S)N(c2ccc(F)cc2)C(=O)C1CC(=O)Nc1ccc(F)cc1 (stereo not given) | 2 | 0 | 8 | 5 | -7 | /
O=C(c1ccc2nc(Cc3cccc(Cl)c3)oc2c1)N1CCC[C@H]1CO | -1 | 0 | -2 | 1 | 6 | /
O=C(COC(=O)c1cc([N+](=O)[O-])ccc1N1CCOCC1)Nc1c(Cl)cccc1C(F)(F)F | -1 | 3 | 65* | 0 | -12 | 62*
CCS(=O)(=O)c1ccc(-c2csc(-c3ccc(Cl)cc3)n2)c(Cl)c1Cl | 6 | 1 | 71* | 0 | -6 | 52*
CCn1cc(C(=O)NCc2ccco2)c(=O)c2cc(S(=O)(=O)N3CCC(C)CC3)ccc21 | 4 | -4 | 74* | -6 | -6 | 84*
CC(=O)N1CCCc2cc(S(=O)(=O)NC(C(=O)NCc3ccc(C)cc3)C(C)C)ccc21 (stereo not given) | 1 | -2 | -6 | 0 | -2 | /
Cc1c(NC(=S)NC(=O)c2ccc(-c3ccc(Cl)cc3)o2)cccc1C(=O)O | -3 | -4 | -8 | 6 | 7 | /
CC(=O)Nc1ccc(NC(=O)c2nc(S(=O)(=O)Cc3cccc(C)c3)ncc2Cl)cc1 | 4 | -7 | 27 | 5 | -24 | /
Fc1c(F)c(F)c(N/N=C/c2c[nH]c3ccccc23)c(F)c1F | 2 | 0 | 51* | 76* | -7 | 58*
CC(=O)Nc1cc(-c2cccc(F)c2)cn2c(-c3ccc(S(C)(=O)=O)cc3)cnc12 | 1 | / | 14 | / | / | /
CC1=C(C(=O)N(C(C)C)C(C)C)CC(CC(=O)NCc2cccc3ccccc23)C(=O)N1Cc1ccc(C(C)(C)C)cc1 (stereo not given) | -1 | / | 23 | / | / | /
Cc1onc(-c2ccccc2)c1C(=O)n1nnc2ccccc21 | 2 | 1 | 52* | 1 | -9 | 51*
C/C(N)=C(/C#N)C(=O)COC(=O)C1CCC(C(C)(C)C)CC1 (stereo not given) | -1 | -1 | 36 | -12 | -2 | /
CCCCOc1ccc(C(=O)N/C(=C\c2ccc([N+](=O)[O-])cc2)C(=O)OCc2ccco2)cc1 | 10 | -3 | 60* | -2 | 1 | 40
COC(=O)c1ccc2nc(C3CCCCC3)c(Cc3ccc(C)cc3)n2c1 | -2 | / | 7 | / | / | /
O=C1OCCN1C(=O)[C@H]1[C@H](c2ccccc2)C(c2cccc(Cl)c2)=NN1c1ccccc1 | 3 | / | 56* | 0 | / | 18
CN1CCN(c2ccc([N+](=O)[O-])cc2/C=N/NC(=O)c2ccc(F)cc2)CC1 | 0 | / | 52* | -6 | -1 | 51*
CCCCC(CCC(=O)O)(C(=O)OCC)c1csc(Nc2ccc(C)cc2)n1 (stereo not given) | 0 | 3 | 0 | -2 | 0 | /
C=CCOc1c(OC)cc(/C=N/Nc2cccc(C(=O)O)c2)c(Br)c1Br | 2 | / | 70* | -3 | -9 | 84*
Oc1ccc2ccccc2c1CNc1ccccc1 | 1 | / | -2 | -9 | / | /
Cc1ccc(S(=O)(=O)N2CCN(C(=O)c3ccc(N4CCC(C)CC4)c([N+](=O)[O-])c3)CC2)cc1 | -2 | / | 54* | -1 | / | 14
CN1CCN2c3ccccc3CC(C#N)(C#N)C2C1 (stereo not given) | -1 | / | -4 | / | / | /
CCCC(=O)Nc1ccc(S(=O)(=O)N2CCc3ccccc32)cc1 | 0 | / | 9 | / | / | /
CCn1cc(C(=O)NCc2ccc(C)cc2)c(=O)c2cc(S(=O)(=O)N(C)C)ccc21 | 0 | -1 | 56* | -2 | -14 | 62*
COc1ccc([N+](=O)[O-])cc1NC(=O)c1ccc(-n2nc(C)cc2C)cc1 | 0 | -1 | 18 | 5 | -7 | /
COc1ccccc1NC(=O)C(C)OC(=O)C1CC(=O)N(Cc2ccco2)C1 (stereo not given) | -1 | / | -9 | / | / | /
C=CCOc1c(/C=N\NC(N)=O)cccc1OC | 1 | -1 | -6 | 2 | 13 | /
